Measured values taken from PubChem BioAssay AID1259343 (VanderVen Lab, College of Veterinary Medicine, Cornell …, 2017).
Among all 6,200 compounds or so, about 2,900 (47%) were called active. The set was probably picked from earlier hits. The list shows a part of the results. Unmarked numbers belong to inactive results. No stated cut-off is given here; in the data, active means inhibition above about 50%; inactive means the rest.

test: Mycobacterium tuberculosis growth inhibition, primary screen (AID 1259343); details: inhibition: at 10 µM, hits give high values; outcome: 10 uM

Row | SMILES | inhibition
1 | CCCCc1ccc(-c2csc(NC(=O)OC)c2C(N)=O)cc1 | 2.76%
2 | CNc1nc2cnc(Nc3ccc(Oc4ccccc4)cc3)cc2n1CCOC | 69.3% (active)
3 | O=C(c1ccc(-c2ccccc2)cc1)C1CCCN(Cc2ccncc2)C1 (centres undefined) | inactive
4 | CCOc1coc(C(=O)NCCc2ccc(Cl)cc2)cc1=O | 49.6%
5 | CC(Nc1nc(-c2cccs2)nc2cc(Cl)ccc12)c1ccccc1 (centres undefined) | 3.37%
6 | NCc1ccc(Oc2cccc(Cl)c2Cl)cc1 | 62.9% (active)
7 | CCN(CC)c1ncnc(N2CCC(c3ccccc3)CC2)c1N | 56.1% (active)
8 | COc1ccc(Nc2ncnc3c2cnn3Cc2ccc(C)cc2)cc1 | 23.5%
9 | O=C(CCl)Nc1ccc(N2CCCCCC2)cc1 | 21.1%
10 | COC(=O)c1sccc1NC(=O)C=Cc1cccs1 | 81.4% (active)
11 | COC(=O)C1CCCc2c1ccn2CC=C(C)C (centres undefined) | 27.3%
12 | C=C(C)c1cccc(C(C)(C)NC(=O)Nc2ncccn2)c1 | -1.81%
13 | Brc1cc(CNC2C3CCCC2CN(C2CC2)C3)cs1 (centres undefined) | 23.7%
14 | Cc1ccc(CN(C)Cc2nc(-c3ccc4c(c3)OCO4)no2)o1 | 90.8% (active)
15 | COc1ccc(C(C)NCC(O)COc2ccc(Cl)cc2Cl)cc1F (centres undefined) | 41.6%
16 | O=C(O)Cc1cc(-c2ccc3c(c2)OCCO3)on1 | 73.2% (active)
17 | Fc1ccc(C2CCCN2Cc2nc(-c3ccc4c(c3)OCO4)no2)cc1 (centres undefined) | 62.2% (active)
18 | O=S(=O)(Nc1cc(Cl)ccc1Cl)c1ccc(Cl)cc1 | 64.6% (active)
19 | COc1cc(=C2C=c3ccccc3=N2)[nH]/c1=C\c1[nH]c(C)cc1C | -5.42%
20 | Cc1nc(-n2nc(-c3ccco3)cc2NC(=O)CC(C)C)[nH]c(=O)c1C | 101% (active)
21 | NC(Cc1ccc(F)cc1)c1csc(Nc2cc(Oc3ccccc3)ncn2)n1 (centres undefined) | 54.2% (active)
22 | Nc1ccc2oc(-c3cccc(I)c3)nc2c1 | 60.4% (active)
23 | COc1ccc(-c2cc(C(=O)NN=Cc3ccc(Br)cc3)[nH]n2)cc1 | 36.8%

Row | SMILES | inhibition
24 | Cc1cc2oc(NC(=O)c3ccc(=O)n(C)c3)nc2c(C)c1Cl | -2.23%
25 | CCc1c(C)nc(-n2nc(C)cc2NC(=O)c2ccccc2[N+](=O)[O-])[nH]c1=O | 81.9% (active)
26 | O=c1c(Cl)c(Cl)cnn1CCOc1ccc(Br)cc1 | 33.5%
27 | CC(NS(=O)(=O)c1ccc(Cl)cc1)C1CC2CCC1C2 (centres undefined) | -15.9%
28 | CNC(=O)COc1ccc(-c2cccc(-n3cccn3)c2)cc1 | 54.7% (active)
29 | Cc1csc2nc(CNc3ccc(NC(=O)C4CC4)cc3C(F)(F)F)cc(=O)n12 | 10.5%
30 | c1ccc(-c2nc3cc4ccccc4cc3[nH]2)nc1 | 17.5%
31 | CN(Cc1cccnc1)C(=O)c1cc(COc2ccc(F)c(F)c2)on1 | 60.5% (active)
32 | FC(F)Oc1ccc(N=C2SCC3CCCCN23)cc1 (centres undefined) | 82.4% (active)
33 | C(=Nn1c(-c2ccccc2)csc1=NCCc1ccccc1)c1ccccn1 | 21.8%
34 | N#CC(C(=O)C1c2ccccc2-c2ccccc21)c1nc2ccccc2s1 (centres undefined) | 33.3%
35 | CN(C)C(=O)c1csc(-c2csc(NCC3CCC3)n2)c1 | 38.9%
36 | Cc1ccc(N(CC(=O)O)S(C)(=O)=O)cc1C | 92.8% (active)
37 | COc1ccc(-c2nc(CNc3ccc(C)c(F)c3)no2)cc1 | 91.5% (active)
38 | CCc1c(C)sc2[nH]c(=S)n(C)c(=O)c12 | 24.5%
39 | O=C(O)c1ccc(F)c(COc2ccc(F)cc2)c1 | 18.4%
40 | N#Cc1cc(C(=O)c2cc(Cl)cc(Cl)c2O)cn(-c2nccs2)c1=O | 25.4%
41 | Cc1ccc(C(C)C)cc1S(=O)(=O)NCc1ccco1 | -19.8%
42 | CC1Cc2cc(-c3cc(CC(=O)NCc4cccnc4)no3)ccc2O1 (centres undefined) | 37.3%
43 | C=CCOc1ccc(C=C2N=C(c3ccccc3I)OC2=O)cc1OC | -4.12%
44 | O=C1C(Cl)=C(Nc2cccc(Br)c2)C(=O)N1Cc1ccc(Br)cc1 | 61% (active)
45 | O=S(=O)(NCc1ccc(N2CCCC2)cc1)c1cccc(Br)c1 | 28.5%
46 | O=[N+]([O-])c1cccnc1Oc1ccc(Oc2ccccc2)cc1 | 94.5% (active)

Row | SMILES | inhibition
47 | CCOc1ccc2nc(NC(=O)c3ccc(C)o3)sc2c1 | 25.2%
48 | CC1NC(=S)N(c2ccc(-c3cn4ccsc4n3)cc2)C1=O (centres undefined) | 46.5%
49 | O=S(=O)(Nc1c(F)cccc1Br)c1cc(Cl)cc(Cl)c1 | 87.1% (active)
50 | CCCCCn1c(=O)c2c(nc3n2CCN3Cc2ccco2)n(C)c1=O | 61% (active)
51 | c1csc(-c2noc(CSc3nc4ccccc4o3)n2)c1 | 100% (active)
52 | CC(=O)Oc1ccc2c(=O)c(Oc3ccc(F)cc3)c(C(F)(F)F)oc2c1 | 18.9%
53 | O=C(Cn1nnc(-c2cccs2)n1)c1ccc(Cl)s1 | 77.8% (active)
54 | c1ccc(-c2cc(Sc3nnc(-c4ccncc4)o3)n3ncnc3n2)cc1 | 102% (active)
55 | O=C(O)c1ccc2c(c1)CCN2C(=O)c1cnn(-c2ccccc2)c1 | 15.4%
56 | CCC(Sc1ncnc2c1nnn2-c1ccc(F)cc1)C(=O)OC (centres undefined) | 42.6%
57 | CCCCc1ccc(NC(=O)COC(=O)C23CCC(=O)N2CCS3)cc1 (centres undefined) | 95.3% (active)
58 | CCC(=O)Nc1c(-c2cc(C)cc(C)c2)nc2cc(C)ccn12 | 5.69%
59 | O=C(COc1ccc(F)cc1)N1CCOC(COCc2c(Cl)cccc2Cl)C1 (centres undefined) | 34%
60 | CCCc1ccc(-c2ccc(NC(=O)C3COCCO3)cc2)cc1 (centres undefined) | 72.3% (active)
61 | CN(Cc1ccc(Cl)cc1)Cc1cc2c(cc1O)CCC2 | 22.8%
62 | O=c1[nH]nc2nc(N3CCCCC3)nc(N3CCCCC3)n12 | 18.9%
63 | O=C(Nc1cc(C(F)(F)F)no1)c1ccc(Cl)cc1F | 97.8% (active)
64 | CC1CC1C(=O)Nc1ccccc1N1CCc2ccccc2C1 (centres undefined) | 81.4% (active)
65 | O=C1N=C2OC(C(=O)Nc3cccc(Cc4ccccc4)c3)=CN2CCN1 | 91.3% (active)
66 | O=c1c(-c2ccccc2)c1-c1ccccc1 | 86.5% (active)
67 | FC(F)(F)c1cc(-c2ccco2)nc(NCC2CCCO2)n1 (centres undefined) | 28.3%
68 | O=C1N(Cc2ccccc2)C(c2ccc(C(F)(F)F)cc2)C1(F)F (centres undefined) | 79.7% (active)
69 | COc1cccc(CC2(C(=O)O)CCN(c3ccc(Cl)cn3)CC2)c1 | 90.8% (active)
